# Experimental data taken from PubChem BioAssay AID602478 (National Center for Advancing Translational Sciences (NCATS), 2012).
# Inconclusive results are not listed. Values without a mark were called inactive. Calls of active or inactive are those of the source. The call rests on the fitted dose curve; in most records, active means well fitted activation curve with a large enough effect; inconclusive means small, poorly fitted or top-dose-only effect; inactive means flat fitted curve, though single readings scatter.
# Target: Luciferin 4-monooxygenase (Photinus pyralis) (UniProt P08659)
# Test: FLuc inhibitory activity for the follow-up compounds in a cell-based translational read-through assay (72 hour incubation)
# Conditions: GripTite 293 FLucUGA read-through, luminescence; series mostly up to 38.3 µM; activation (luciferase signal increase): at the top concentration
# Source text: NCGC Assay Overview: Firefly (Photinus pyralis) luciferase is one of the most commonly used transcriptional reporters. It is considered one of the more dynamically responsive reporters - that is, responsive to changes in reporter transcription - as it requires no post-translational modifications and is enzymatically active directly after protein synthesis (Wood, 1998). With no endogenous expression in mammalian cells and without the requirement of external excitation, it offers very little background signal, thus generally providing excellent signal to background for most assays. Previous profiling work to determine the prevalence of compounds that affect FLuc enzymatic activity (PubChem AID 411) identified that ~3% of the MLSMR library (then at ~72K) inhibited FLuc (Auld et al., 2008). […] Of the compounds identified in this profile that inhibited FLuc, 151 compounds were selected for further analysis, in an effort to better understand their mode of inhibiting FLuc. The assay described here was to determine the activity of the compounds in a cell-based firefly luciferase reporter gene assay originally designed to identify compounds that enchanced translational read-through of a FLuc cDNA that contained a premature stop codon (Auld et al., 2009; Auld et al., 2010). Compounds that enhance translational read-through or compounds that stabilize FLuc intracellularly are identified as active compounds in the assay.
# NCGC Assay Protocol Summary: Reagents: Transient transfection of FlucUGA construct: TransFast Transfection Reagent (Promega #E2431); FLucUGA construct (refer to Auld et al., 2009) #GripTite 293 MSR Cell Line (Invitrogen #R795-07) #Complete growth media: DMEM (Invitrogen #11965), 10% HIFBS, 0.1mM MEM NEAA, 5mL/L pen-strep (of 5000U/mL stock), 600ug/mL Geneticin #Assay media: DMEM without phenol red (Invitrogen #21063), 5% charcoal-stripped HIFBS (Hyclone #SH30071.03), 0.1mM MEM NEAA In-house detection reagent: 300mM Tris-HCl, 300mM Trizma base, 300mM MgCl, 1% Triton-X100, 5mM DTT, 500uM Coenzyme A trilithium salt (Sigma #C3019),450uM ATP (Sigma #A7699), 1mM D-luciferin sodium salt monohydrate (Biosynth #L8240) Control compounds used were two known firefly luciferase inhibitors (3-(5-(3-chlorophenyl)-1,2,4-oxadiazol-3-yl)benzoic acid and 5-(2-fluorophenyl)-3-phenyl-1,2,4-oxadiazole), and DMSO. Assay Summary: Transient transfection of FlucUGA construct: Day 1: GripTite cells were plated in T175 flasks at a density of 1.75 x 10^7 cells/T175 flask in complete growth media without Geneticin and allowed to grow ON in a 37 degrees Celsius incubator. Day 2: Cells in T175 flask were transfected - with 10ug of DNA and 30uL Transfast in 12mL complete growth media without serum and without Geneticin for 4 hours at 37 degrees Celsius. After incubation, cells were trypsinized, spun down, and resuspended to a concentration of 3.3 x 10^5 cells/mL in assay media. 6uL of cells in assay buffer were dispensed at 2000cells/well (3.3 x 10^5 cells/mL) into Greiner solid-white TC-treated 1536-well plates using a Multidrop Combi (Thermo Fisher Scientific). Plates were incubated for one hour at 37 degree Celsius, 95% humidity, 5% CO2. These assay plates were then treated with 23nL of compound or DMSO using a Kalypsys pin tool, which allows for delivery of a 12-point titration of each compound to the assay plate, with a final compound concentration ranging from approximately ~38uM to 0.2nM. Assay plates were then incubated for 72 hours. After incubation, plates were washed three times with DPBS (7uL/well). After the third wash, 6uL of DPBS was added to each well. 3uL of 3X luciferase detection reagent was then added to each well using a flying reagent dispenser (FRD). After a 15 minute incubation to allow for cell lysis, luciferase activity was measured using a ViewLux CCD imager (PerkinElmer), with an average exposure time of 2-12 seconds.
# Chain of Luciferin 4-monooxygenase (Photinus pyralis) (P08659 whole entry, looked up): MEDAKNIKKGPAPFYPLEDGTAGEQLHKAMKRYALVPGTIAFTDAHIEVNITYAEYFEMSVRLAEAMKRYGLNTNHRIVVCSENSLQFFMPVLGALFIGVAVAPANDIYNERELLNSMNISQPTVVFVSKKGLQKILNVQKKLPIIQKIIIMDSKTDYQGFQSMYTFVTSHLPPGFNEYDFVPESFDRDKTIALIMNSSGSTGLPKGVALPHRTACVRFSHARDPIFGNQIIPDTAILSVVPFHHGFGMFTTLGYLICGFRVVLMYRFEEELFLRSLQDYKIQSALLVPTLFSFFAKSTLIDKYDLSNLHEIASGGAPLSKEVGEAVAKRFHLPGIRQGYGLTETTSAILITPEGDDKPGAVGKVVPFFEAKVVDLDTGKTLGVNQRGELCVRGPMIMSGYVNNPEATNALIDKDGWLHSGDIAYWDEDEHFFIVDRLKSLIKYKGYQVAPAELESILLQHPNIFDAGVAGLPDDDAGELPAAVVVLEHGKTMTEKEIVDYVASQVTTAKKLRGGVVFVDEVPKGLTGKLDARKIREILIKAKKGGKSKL
Structure (SMILES),activation (luciferase signal increase) [%],Potency
O=C(Nc1ccccc1C(=O)O)c1cc(S(=O)(=O)Nc2ccccc2)ccc1Cl,2.25,
O=C(Cc1ccc(Cl)cc1)Nc1cccc(C(=O)Nc2ccccc2C(=O)O)c1,1.21,
Cc1ccc2nc(-c3ccc(N)cc3)sc2c1,,1420 nM (active)
O=C(O)c1ccc(NC(=O)c2cc(S(=O)(=O)N3CCCCC3)c(Cl)cc2Cl)cc1,0.522,
Cc1ccc(S(=O)(=O)N2CCOCC2)cc1C(=O)Nc1ccccc1C(=O)O,-2.13,
COc1cc(C(=O)Nc2cc(C)c(O)c(-c3nc4ccccc4s3)c2)cc(OC)c1OC,0.911,
COc1ccc(C(=O)Nc2cccc(C(=O)O)c2)cc1S(=O)(=O)N1CCCC1,3.95,
Cc1c(NC(=O)C(C)(C)C)cccc1-c1nc2ccccc2s1,16,
O=C(O)c1cccc(NC(=O)c2ccccc2NC(=O)c2ccco2)c1,10.3,
CCOc1ccc2nc(NC(=O)c3ccoc3C)sc2c1,,449 nM (active)
O=C(O)c1ccc(NC(=O)c2cccc(C(=O)Nc3ccc(C(=O)O)cc3)c2)cc1,-0.0974,
CC(C)C(=O)Nc1cccc(C(=O)Nc2ccccc2C(=O)O)c1,6.56,
O=C(Nc1ccccc1C(=O)O)c1cc(S(=O)(=O)Nc2cccc(F)c2)ccc1Cl,-2.5,
COc1ccc2nc(NC(=O)c3cccc(S(=O)(=O)N4CCOCC4)c3)sc2c1,4.08,
O=C(O)c1cccc(NC(=O)c2cccc(S(=O)(=O)N3CCc4ccccc4C3)c2)c1,11,
COc1ccc(Br)cc1C(=O)Nc1ccc(C(=O)O)cc1,6.32,
